This is an account of results in PubChem BioAssay AID1903 (Southern Research Specialized Biocontainment Screening …, 2009).

Screen size: about 310,000 compounds; about 1,200 (0.39%) were called active. A selection follows. Potency and affinity values are given separately. A number with no mark means an inactive call. No rule for the calls is given here.

Chain of Large T antigen (Simian virus 40) (P03070 whole entry, looked up): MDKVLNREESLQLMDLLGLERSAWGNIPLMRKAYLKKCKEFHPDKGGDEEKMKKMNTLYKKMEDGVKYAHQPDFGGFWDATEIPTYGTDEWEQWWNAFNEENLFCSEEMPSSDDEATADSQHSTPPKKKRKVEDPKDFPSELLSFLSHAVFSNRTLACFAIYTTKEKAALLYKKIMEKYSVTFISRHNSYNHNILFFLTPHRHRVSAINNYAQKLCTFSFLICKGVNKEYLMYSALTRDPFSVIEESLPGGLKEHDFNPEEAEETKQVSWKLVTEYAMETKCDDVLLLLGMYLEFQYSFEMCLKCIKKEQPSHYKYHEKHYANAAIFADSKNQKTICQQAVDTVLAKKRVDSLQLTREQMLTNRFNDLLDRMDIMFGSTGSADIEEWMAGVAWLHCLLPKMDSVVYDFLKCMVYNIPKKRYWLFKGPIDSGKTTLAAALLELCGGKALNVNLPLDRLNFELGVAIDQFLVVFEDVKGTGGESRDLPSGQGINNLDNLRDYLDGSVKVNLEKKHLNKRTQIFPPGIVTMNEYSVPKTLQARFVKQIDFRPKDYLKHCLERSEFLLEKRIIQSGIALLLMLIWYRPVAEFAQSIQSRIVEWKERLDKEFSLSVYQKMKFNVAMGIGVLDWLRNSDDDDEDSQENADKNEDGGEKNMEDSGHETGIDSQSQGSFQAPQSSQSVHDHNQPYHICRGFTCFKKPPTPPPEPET

This assay has as its target Large T antigen (Simian virus 40) (UniProt P03070). Put plainly: TAg ATPase/helicase activity blockers – biochemical (AID 1903). The following applies: SV40 large T antigen ATPase/helicase inhibition assay; at 20 µM; stronger effect = higher value.
`CC(=O)Nc1ccc(N2CCN(C(C)=O)CC2)cc1`: the inhibition is 27.6%. Then `O=C(CN1CCCCC1)Nc1ccc(N2CCCCCC2)cc1`, with 31.6%; and `CC(=O)Nc1ccc(N2CCCC2)cc1`, with 0.723%; and `CCC(=O)Nc1ccc(N2CCCCC2)cc1`, with 34.9%.

With `CNC(=O)C12CC3CC(CC(Cl)(C3)C1)C2`, the inhibition is 11.2%. To `O=C(CC(C(=O)O)c1cccc(Br)c1)c1ccc(Cl)cc1` (configuration not stated) belongs 9.51%; to `Nc1cccc2cnccc12`, 3.43%; to `N#Cc1cccc2cnccc12`, 7.69%. With `O=C(CSc1ccc(-c2ccccc2)nn1)c1cccs1`, the inhibition was 3.38%. Take `Cc1nonc1OCCNCc1c(C(=O)N(C)C)nc2ccc(Cl)cn12`: the inhibition is 6.84%. To `S=c1[nH]nc(-c2ccncc2)n1/N=C/C=C/c1ccco1` belongs 28.8%; to `S=c1[nH]nc(-c2ccc(Cl)cc2)n1/N=C/c1ccco1`, 35.9%; to `C(/C=C/c1ccco1)=N/N1CCN(c2ccccc2)CC1`, 7.94%. For the compound `C(=C\c1ccco1)/C=N/n1cnnc1`, the inhibition was 21.7%. As for `Cc1ccc(N/N=C/C=C/c2ccco2)cc1`, the inhibition was 12.9%. `O=C1OC(c2ccc(Cl)cc2)=N/C1=C\C=C\c1ccco1`: the inhibition is 58.1%. Then `Cc1ccccc1-n1nc2c(c1NC(=O)c1ccc3c(c1)OCO3)CS(=O)(=O)C2`, with 5.82%; and `CC(=O)Nc1ccc(N(C(=O)c2ccccn2)C(C(=O)NC2CCCCC2)c2ccc(F)cc2)cc1` (configuration not stated), with 5.17%. Then `Cc1ccc2[nH]c(=O)c(C(c3nnnn3C(C)(C)C)N(Cc3ccco3)CC3CCCO3)cc2c1` (configuration not stated), with 9.73%; and `Cc1occc1C(=O)Nc1sc2c(c1C(N)=O)CCC(C(C)(C)C)C2` (configuration not stated), with 16.6%. In the case of `COc1cc(OC)c(N(C)S(=O)(=O)c2cccc(C(=O)OCc3c(C)noc3C)c2)cc1Cl`, the inhibition is 5.27%.

Regarding `Cc1ccc(N2C(=O)C3CCC(C)(C2=O)C3(C)C)cc1` (configuration not stated), the inhibition is 1.07%. With `O=C(Cn1cnc2ccccc2c1=O)Nc1nc2ccccc2s1`, the inhibition is 4.55%. With `Cc1nnsc1C(=O)N1CCCC(C(=O)c2ccc(C(F)(F)F)cc2)C1` (configuration not stated), the inhibition is -2.34%.

Consider `Cc1cccc(OCC(=O)N2CCN(c3nnc(-c4ccccc4)c4ccccc34)CC2)c1`, for which the inhibition was 12.7%. To `CCn1cc(C(=O)NCC(C)C)c(=O)c2cc(F)c(N3CCN(C)CC3)cc21` belongs 15.3%. Then `COc1cc(OC)cc(C(=O)NCC2CCCN(C(=O)c3csc(C(C)C)n3)C2)c1` (configuration not stated), with 12.6%; and `Cc1ccc(COc2ccc(S(=O)(=O)N3CCCC3)cc2C(N)=O)cc1`, with 4.61%. To `O=C(Nc1ccc(F)cc1)Oc1ccc[nH]c1=O` belongs 9.86%. On to `COc1ccccc1N1CCN(C(=O)/C=C/c2ccc(C)cc2)CC1`, for which the inhibition is 9.93%.

Turning to `CCc1ccc2[nH]c(=O)c(CN(CC3CCCO3)C(=S)NCc3ccco3)cc2c1` (configuration not stated), the inhibition is 10.7%. To `O=C(CSc1n[nH]c(=O)n1Cc1ccco1)Nc1ccccc1Cl` belongs 12.1%; to `N=c1n(CCO)c2ccccc2n1CCN1CCCCC1`, 6.21%; to `COc1ccc(N2C(=O)c3ccccc3NC23CCCCC3)cc1`, -1.05%. Take `COc1ccc(N2C(=O)c3ccccc3NC23CCCC3)cc1`: the inhibition is 5.28%. Then `O=[N+]([O-])c1cccc(S(=O)(=O)c2cccc([N+](=O)[O-])c2)c1`, with 3.63%; and `O=C(/C(=C(\[O-])c1ccccc1)[n+]1ccc2ccccc2c1)c1ccc([N+](=O)[O-])cc1`, with 15%. Then `CCC(C)N(C(=O)CSc1nnc(-c2ccco2)n1C)C1CCS(=O)(=O)C1` (configuration not stated), with 13.2%; and `CCc1nc2nc(C)c(NS(=O)(=O)c3ccc(C)c(C)c3)c(=O)n2[nH]1`, with 4.17%. To `O=C(Oc1ccc(-c2nnco2)cc1)C1CCN(C(=O)c2ccc(F)cc2)CC1` belongs 5.55%; to `COC(=O)N/C(C)=C1/NC(=O)c2ccccc2C(c2ccccc2)N1` (configuration not stated), 6.67%. In the case of `O=C(O)c1ccc2c(=O)n3c(nc2c1)/C(=C/c1ccc(Cl)c(Cl)c1)CC3`, the inhibition was 24.8%. Then `CC(=O)c1ccc(OC(=O)C(CCS(C)(=O)=O)N2C(=O)c3ccccc3C2=O)cc1` (configuration not stated), with 3.15%. To `COc1ccc(NC(=O)C(CCS(C)(=O)=O)N2C(=O)c3ccccc3C2=O)cc1` (configuration not stated) belongs 11.7%; to `CCOC(=O)N1CCN(C(=O)CC(C)S(=O)(=O)c2cc3c(cc2C)NC(=O)CO3)CC1` (configuration not stated), 6.54%. Then `Cc1ccc(-n2c(SCC(=O)OC(C)C)nnc2-c2ccncc2)cc1`, with 9.08%; and `O=c1[nH]c2ccc(F)cc2[nH]c1=O`, with 22.1%. As for `O=c1[nH]c2ccccc2c2ccccc12`, the inhibition is 11.7%. Then `Cc1cc(=O)c2ccccc2s1`, with 23.3%; and `O=C1Nc2ccc(F)cc2C12SCCS2`, with -3.17%; and `CC(=O)N1CCN(c2cc(N3CCc4ccccc4C3)c(F)cc2[N+](=O)[O-])CC1`, with 29.4%. Then `COc1ccc(C(=O)O)cc1N1C(=O)Nc2ccccc2N1O`, with 13.6%. Regarding `O=C(NCc1cccs1)C1CC(O)CN1C(=O)Nc1ccccc1` (configuration not stated), the inhibition is 3.53%. Turning to `Nc1ccccc1Nc1nc2ccccc2[nH]1`, the inhibition was 26.5%.

Turning to `Nc1ccc(-c2nc3ccccc3[nH]2)cc1`, the inhibition is 6.85%. Then `COc1ccc(CCNC(=O)c2cn(C)c3ccc(S(=O)(=O)N4CCOCC4)cc3c2=O)cc1OC`, with 5.2%.

With `C=CCNS(=O)(=O)c1ccc(OC)c(C)c1`, the inhibition is 1.44%.

For the compound `O=c1oc(/C=C/c2ccc([N+](=O)[O-])s2)nc2ccccc12`, the inhibition is 6.31%. Take `CCCN1C(=O)/C(=C/c2ccc(C)s2)NC1=S`: the inhibition is 8.4%. As to `CCN1C(=O)/C(=C/c2ccc(C)s2)NC1=S`, the inhibition is 11.9%.

For the compound `O=C(/C=C/c1ccc([N+](=O)[O-])s1)N1CCN(c2ccccc2)CC1`, the inhibition was 16%. Regarding `O=C(N/N=C/c1ccc([N+](=O)[O-])s1)C(O)c1ccccc1` (configuration not stated), the inhibition was 4.11%. Then `CN(C(=O)/C=C/c1ccc([N+](=O)[O-])s1)c1ccccc1`, with -0.18%; and `CCCCc1c(C(=O)O)cc(OC)cc1C(=O)O`, with 12.1%; and `O=C(CSc1nc(O)cc(=O)n1-c1ccc(Cl)c(Cl)c1)Nc1ccc(Cl)cc1Cl`, with 28.9%. To `Cn1nccc1C(=O)N1CCC(Cc2ccccc2)CC1` belongs 11.7%; to `COC(=O)CC1C(=O)NCCN1C(=O)Nc1ccc(Cl)c(Cl)c1` (configuration not stated), 4.47%. Then `CCC(C)NC(=O)CCc1c(C)nc2c(c(C)nn2-c2ccccc2)c1C` (configuration not stated), with 6.67%.

As to `CC(=O)c1c(C)oc2ccc(N(C(C)=O)S(=O)(=O)c3cccc4cccnc34)cc12`, the inhibition is 10.6%. Then `FC(F)(F)c1ccc(Cl)c(NC2=NCCCCC2)c1`, with 7.53%; and `CC(C)OC(=O)C(C(=O)C(F)(F)F)c1cc(NS(=O)(=O)c2ccc3ccccc3c2)c2ccccc2c1O` (configuration not stated), with 15.1%. To `COc1cc(/C=N/n2nnnc2N)ccc1OC(C)=O` belongs 12.9%; to `CCOc1cc(/C=N\n2nnnc2N)ccc1O`, 33.9%. To `CCOc1ccc(/C=N/n2nnnc2N)cc1OCC` belongs 5.4%. For the compound `COc1ccc(/C=N/n2nnnc2N)cc1OC`, the inhibition is 11.7%. With `O=C(NCc1ccccn1)c1ccc(Cl)c(S(=O)(=O)N2CCCCC2)c1`, the inhibition is 6.41%.

In the case of `COc1ccc(CNC(=O)C2CCN(S(=O)(=O)N3CCCCC3)CC2)cc1`, the inhibition is 7.96%. Then `NC(=O)c1cc(S(=O)(=O)N2CCN(c3ccc([N+](=O)[O-])cc3)CC2)cs1`, with 14.4%. With `CCOC(=O)c1cnc2cc(F)c(F)cc2c1N1CCOCC1`, the inhibition was 0.2%. Regarding `O=C(COc1c(Cl)cc(Cl)cc1Cl)c1ccc(Cl)cc1`, the inhibition is 2.07%. To `Cc1ccc(NS(=O)(=O)c2ccc3c(c2)oc(=O)n3C)cc1` belongs 6.64%.

As to `CC(=O)Nc1ccc(NS(=O)(=O)c2ccc3c(c2)oc(=O)n3C)cc1`, the inhibition was 10.1%.

For the compound `Cc1ccc(NC(=O)CN2C(=O)c3ccccc3S2(=O)=O)c(C)c1`, the inhibition was 10.7%. Then `COCC(=O)Nc1ccc(N(C)C)cc1`, with 33.7%.

For `CN(C)c1ccc(CNCC2CCCO2)cc1` (configuration not stated), the inhibition is 7.34%. Turning to `CCCNC(=O)C(=O)Nc1ccc(N(C)C)cc1`, the inhibition was 18.4%. Then `CN(C)c1ccc(C(=O)NCC2CCCO2)cc1` (configuration not stated), with 5.69%; and `CC1CCN(C(=O)Cn2c(=O)n(CCCC(=O)NCc3ccco3)c(=O)c3sccc32)CC1`, with 8.64%. Then `O=C(Nc1ccccc1C(=O)Nc1ccccc1)c1cccs1`, with 5.41%; and `Cc1c(C(=O)Nc2cc(S(=O)(=O)N3CCOCC3)ccc2N2CCOCC2)oc2ccccc12`, with 0.37%.

On to `CCC(CC)C(=O)Nc1nnc(S(=O)(=O)N(CC)c2ccc(OC)cc2)s1`, for which the inhibition is 3.96%. Then `Cc1ccc(S(=O)(=O)N2CCOCC2)cc1C(=O)c1nccn1C`, with 8.29%. `Cc1ccc(S(=O)(=O)ON=C2CCN(S(=O)(=O)c3ccccc3)CC2)cc1`: the inhibition is 1.39%. `CC1=C/C(=N\OS(=O)(=O)c2ccccc2)C=CC1=O`: the inhibition is 26.7%.

`CCc1nnc(NC(=O)CSc2nnc(Cc3cc(=O)[nH]c(=O)[nH]3)n2-c2ccc(OC)cc2)s1`: the inhibition is 3.92%.

As for `NC(=NCCc1c[nH]c2ccccc12)NS(=O)(=O)c1ccc(F)cc1`, the inhibition was -1.17%. As for `CCCNCc1cc(OC)c(OCC(=O)NCCc2ccccc2)cc1Br`, the inhibition was 6.19%.

A word on the inhibition: it is the drop in the measured response relative to a control, in per cent.
